Assay outcomes deposited in PubChem BioAssay by National Center for Advancing Translational Sciences (NCATS).
GAA glycogen: inhibitors or activators of human alpha-glucosidase glycogen cleavage; P10253; recombinant GAA, glycogen substrate, Amplex Red glucose oxidase fluorescence; Potency, µM (top dose mostly 76.4 µM), actives largely listed as inhibitors; 300,000 compounds, 0.38% hits;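 further: the screen sought inhibitors and activators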
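qHTS, 1536-well; enzyme 4 nM final; cpd up to 77 uM; substrate bovine liver glycogen 30 ug; 50 mM citrate/phosphate pH 5.0, 0.01% Tween-20; 37 C, 40 min; Amplex Red detection 45 min RT; Hill fit → AC50.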
GLA inh pH 4.5: blocks human alpha-galactosidase A at pH 4.5; P06280; purified enzyme, 4-MU-alpha-Gal fluorescence, pH 4.5; activity change, negative = inhibition, % at 105 µM; 230,000 tested, under 10 active; AID 1467
aGal spleen mod: inhibits or activates alpha-galactosidase in human spleen homogenate; P06280; human spleen homogenate, 4MU-alpha-Gal fluorescence, 40 min; Potency, µM (doses to about 80 µM), actives largely listed as inhibitors; 240,000 compounds, 0.008% hits; AID 2107
Target sequence (P06280 32-429 limits assumed): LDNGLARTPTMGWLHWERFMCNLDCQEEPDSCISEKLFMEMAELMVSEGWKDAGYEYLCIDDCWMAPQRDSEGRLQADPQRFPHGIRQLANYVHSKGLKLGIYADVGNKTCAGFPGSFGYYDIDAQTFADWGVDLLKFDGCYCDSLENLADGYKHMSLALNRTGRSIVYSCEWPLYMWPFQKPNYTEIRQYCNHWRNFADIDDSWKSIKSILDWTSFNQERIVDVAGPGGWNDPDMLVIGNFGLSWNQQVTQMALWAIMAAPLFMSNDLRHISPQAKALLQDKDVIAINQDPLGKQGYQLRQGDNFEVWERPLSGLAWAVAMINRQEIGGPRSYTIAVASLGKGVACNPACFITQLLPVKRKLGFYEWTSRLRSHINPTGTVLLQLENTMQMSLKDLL
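Human spleen homogenate (1 ug) as enzyme source, 4-methylumbelliferyl-alpha-D-galactopyranoside 1 mM final, citrate/phosphate pH 5.0 with 0.01% Tween-20. Compounds 40 min at 37C, NaOH/glycine stop; fluorescence Ex 365/Em 440, Hill-fit AC50.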
aGlu spleen mod: inhibits or activates alpha-glucosidase in human spleen homogenate | P10253 | human spleen homogenate, 4-MU-alpha-glucoside fluorescence | Potency, µM (series often up to 79.9 µM), hits mostly inhibitors | 240,000 compounds, 0.006% hits | AID 2112
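Compounds were titrated against alpha-glucosidase in spleen homogenate at pH 5.0, with 1 mM 4-methylumbelliferyl substrate for 40 min at 37 C. Reactions were quenched with pH 10 NaOH/glycine and fluorescence measured.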
GAA inhib: blocks human lysosomal alpha-glucosidase; P10253; purified human GAA, 4-MU-alpha-glucoside fluorescence; Potency, µM (top dose mostly 76.9 µM), actives largely listed as inhibitors; 200,000 compounds, 0.005% hits; AID 1466
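Human alpha-glucosidase, 4 nM, pre-mixed with test compounds before 400 uM 4-methylumbelliferyl substrate; 20 min room temperature at pH 5.0. Fluorescence read after pH 10 stop; AC50 values from Hill-equation fits.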
N370S GC: inhibitors or activators of N370S glucocerebrosidase for Gaucher disease. AID 2101. P04062. 330,000 compounds, 0.092% hits. Potency, µM (doses to about 59.4 µM), hits mostly inhibitors. N370S GC spleen homogenate, 4MU-glucoside fluorescence
Large screens that a line does not name were inactive. An excerpt weighted towards active compounds, which were near 0.43% of everything screened. The call rests on the fitted dose curve; in most records, active means well fitted curve in the direction sought with a large enough effect; inconclusive means small, poorly fitted or top-dose-only effect, or another doubt; inactive means no such curve, though single readings can be large; an effect the other way counts as inactive or inconclusive.

O=C(CC1SC(=O)N(c2ccccc2)C1=O)Nc1cccc2ccccc12 (stereo unspecified)	GAA glycogen inconclusive (no result: GAA inhib)
COc1cccc(CNc2ccc(S(=O)(=O)Nc3nccs3)cc2)c1O	GAA glycogen 5.6µM
N#Cc1ccc(-c2csc(NNC(=O)c3ccccc3)n2)cc1	GAA glycogen 28µM
O=C1OCC(CO)(CO)N=C1NNc1ccc(Cl)c(Cl)c1	GAA glycogen 35µM
CCN1CCN(C(=O)N[C@H](C(=O)N[C@@H]2C(=O)N3C(C(=O)O)=C(CSc4nnnn4C)CS[C@@H]23)c2ccc(O)cc2)C(=O)C1=O	none (no result: GAA glycogen, GAA inhib)
NNC(=O)c1cc2sccc2s1	GAA glycogen 25µM
CN1c2ccccc2C(C)(C)[C@]12C=Cc1cc(O)ccc1O2	GAA glycogen 7.9µM
COc1cc(/C=C/c2nc3ccccc3s2)cc(OC)c1O	GAA glycogen 18µM
CC[C@H](C)[C@H](NC(=O)[C@H](CC(C)C)NC(=O)[C@H](CO)NC(=O)[C@H](CCC(=O)O)NC(=O)[C@H](CC(C)C)NC(=O)[C@H](Cc1ccc(O)cc1)NC(=O)[C@H](CCCCN)NC(=O)[C@H](CCCCN)NC(=O)[C@H](C)NC(=O)[C@H](CO)NC(=O)[C@H](CC(C)C)NC(=O)[C@H](CCC(N)=O)NC(=O)CNC(=O)[C@H](CC(C)C)NC(=O)[C@H](CC(C)C)NC(=O)[C@H](CCCNC(=N)N)NC(=O)[C@H](CO)NC(=O)[C@H](Cc1ccccc1)NC(=O)[C@H](CC(=O)O)NC(=O)[C@H](CO)NC(=O)[C@@H](NC(=O)[C@H](Cc1ccccc1)NC(=O)[C@@H](NC(=O)CNC(=O)[C@H](CC(=O)O)NC(=O)[C@H](C)NC(=O)[C@@H](N)Cc1cnc[nH]1)C(C)C)[C@@H](C)O)C(N)=O	none (no result: GAA glycogen, GLA inh pH 4.5, GAA inhib)
CC(=O)OC[C@@H]1O[C@H](CCO/N=C(\C)CCN2CCc3nc(-c4ccccc4)c(-c4ccccc4)cc3C2)C=C[C@@H]1OC(C)=O	none (no result: GAA glycogen, GLA inh pH 4.5, GAA inhib)
CCN(C(=O)CN1CCN(c2ccc(O)cc2)CC1)c1c(N)n(Cc2ccccc2)c(=O)[nH]c1=O	GAA glycogen 18µM
Cc1c(CNCc2ccc(Cl)cc2)c(C(=O)O)c(C)n1Cc1ccc(F)cc1	none (no result: GLA inh pH 4.5, aGal spleen mod, aGlu spleen mod, GAA inhib, N370S GC)
O=C(Nc1ccc(N2CCOCC2)c2nonc12)C1CCCC1	none
CC(=O)c1ccc(C(=O)N(CCCN(C)C)c2nc3c(C)c(C)ccc3s2)cc1	none (no result: GLA inh pH 4.5, aGal spleen mod, aGlu spleen mod, GAA inhib, N370S GC)
COc1cc2c(c(OC)c1OC)-c1c(cc(OC)c(OC)c1OC)CC(C)C(C)C2 (stereo unspecified)	none (no result: GAA glycogen, GLA inh pH 4.5, GAA inhib)
CCCCCCCCCCCCCC[C@@H](O)[C@@H](O)[C@@H](N)CO	none (no result: GAA glycogen, GLA inh pH 4.5, GAA inhib)
[O-][n+]1onc2c1CCC1N(O)C(c3ccccc3)CC21O (stereo unspecified)	GAA glycogen 28µM
O=C(Nc1cccc(Cl)c1)OCC#CCCl	none (no result: GAA glycogen, GLA inh pH 4.5, GAA inhib)
COc1ccc(-c2cc(-c3cc(OC)ccc3O)[nH]n2)cc1	GAA glycogen 20µM
COC(=O)C(N)Cc1ccc(O)cc1 (stereo unspecified)	none
O=S(=O)(c1ccc(NC(=S)N/N=C/c2ccc(O)c(O)c2)cc1)N1CCOCC1	GAA glycogen 25µM (no result: GAA inhib)
COc1ccc(N2Nc3n[nH]c(N)c3N2)cc1	GAA glycogen 25µM, aGlu spleen mod inconclusive
CSCC[C@H](NC(=O)[C@H](CC(C)C)NC(=O)CNC(=O)[C@H](Cc1ccc(O)cc1)NC(=O)[C@H](Cc1ccccc1)NC(=O)[C@H](CCCCN)NC(=O)[C@H](CC(N)=O)NC(=O)[C@@H]1CCCN1C(=O)[C@H](CC(=O)O)NC(=O)[C@H](C)NC(=O)[C@@H]1CCC(=O)N1)C(N)=O	none (no result: GAA glycogen, GLA inh pH 4.5, GAA inhib)
CCOC(=O)c1ccc(Nc2nc(C)cc(C)n2)cc1	none (no result: GLA inh pH 4.5, aGal spleen mod, aGlu spleen mod, GAA inhib)
O=C1/C(=C/c2ccc(O)c(O)c2)Oc2cc(O)ccc21	GAA glycogen 22µM (no result: GAA inhib)
COc1ccccc1-c1nnc2n1N=C(c1ccc(O)c(O)c1)CS2	GAA glycogen 11µM
Cc1cc(C)nc(SCC(=O)Nc2ccc(S(=O)(=O)Nc3ncccn3)cc2)n1	GAA glycogen 3.5µM
O=c1oc2ccccc2c2oc3cc(O)c(O)cc3c12	GAA glycogen 28µM (no result: GAA inhib)
Cc1cc(=O)oc2cc(OCC(=O)NC(Cc3c[nH]c4ccc(O)cc34)C(=O)O)c(Cl)cc12 (stereo unspecified)	GAA glycogen 7.9µM (no result: GLA inh pH 4.5, aGal spleen mod, aGlu spleen mod, GAA inhib)
Cc1ccccc1CNC(=O)Nc1cccs1	GAA glycogen inconclusive
CCOC(=O)N1CCN(c2ccc(O)cc2)CC1	GAA glycogen 25µM
CCOc1ccc(NC(=O)CN(c2ccc(OCC)cc2)S(=O)(=O)c2c(C)[nH]c(=O)[nH]c2=O)cc1	N370S GC 6.3µM
CC[C@H](C)[C@H](NC(=O)[C@H](CO)NC(=O)[C@H](C)NC(=O)[C@H](C)NC(=O)[C@H](CCC(N)=O)NC(=O)[C@H](CCCCN)NC(=O)[C@H](CCCN=C(N)N)NC(=O)[C@@H](N)CS)C(=O)N[C@@H](CCCCN)C(=O)N[C@H](C(=O)N[C@@H](C)C(=O)N[C@H](C(=O)N[C@@H](CO)C(=O)O)C(C)C)C(C)C	none (no result: GAA glycogen, GLA inh pH 4.5, GAA inhib)
CCOc1cc(CNc2ccccc2SC)ccc1O	GAA glycogen 28µM
Fc1ccc(NC(=S)NCc2ccccc2)cc1	none (no result: GLA inh pH 4.5, aGal spleen mod, aGlu spleen mod, GAA inhib)
Nc1ccc(O)c2c(=O)cc(-c3ccccc3Cl)oc12	GAA glycogen 14µM
O=C1CC(Nc2ccc(N3CCOCC3)cc2)C(=O)N1Cc1ccccc1 (stereo unspecified)	GAA glycogen 13µM
COc1ccc2ccccc2c1/C=N/Nc1cccc(C(=O)O)c1	GAA glycogen inconclusive (no result: GLA inh pH 4.5, aGal spleen mod, aGlu spleen mod, GAA inhib)
CC(C)C[C@H](NC(=O)[C@H](C)NC(=O)CNC(=O)[C@H](CCCCN)NC(=O)[C@H](CCCN=C(N)N)NC(=O)[C@H](C)NC(=O)[C@H](Cc1ccccc1)NC(=O)[C@@H](N)CCCN=C(N)N)C(=O)N[C@@H](CCCN=C(N)N)C(=O)N[C@@H](CCC(N)=O)C(=O)N[C@@H](CCCCN)C(=O)N[C@@H](CC(N)=O)C(=O)N[C@H](C(N)=O)C(C)C	none (no result: GAA glycogen, GLA inh pH 4.5, GAA inhib)
Cc1ccc(Nc2cc(C)nc(NCc3ccccc3)n2)cc1	none
COC(=O)C(N)Cc1ccc(O)c(O)c1 (stereo unspecified)	GAA glycogen 3.1µM
COc1ccc(/C=N/NC(=O)C(=O)NCC2CCCO2)cc1 (stereo unspecified)	none
O=C(NC1(C(F)(F)F)Oc2ccccc2O1)N1CCCC1	GAA glycogen 7.9µM
COC(=O)C1=C[C@@H](C(=O)OC)[C@@H]2C3=C(C(=O)[C@@]2(CC(C)C)NC(=O)c2ccccc2)[C@H](C)n2c(=O)n(-c4ccccc4)c(=O)n2[C@@H]3C1	none (no result: GAA glycogen, GLA inh pH 4.5, GAA inhib)
O=c1c(-c2ccc(F)cc2)nc2cnc(N3CCNCC3)nc2n1Cc1ccc(F)cc1	none (no result: GAA glycogen, GLA inh pH 4.5, GAA inhib)
O=C(O)/C=C/c1ccc(O)c(O)c1	GAA glycogen 7.9µM, aGal spleen mod inconclusive, aGlu spleen mod inconclusive
